SMILES strings stand for the structures. Compounds without any hit were thinned out: in the full panel of roughly 83,000, 20% have a hit.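 Single-concentration screen, 48 h exposure, 96-well plates. Endpoint: percent growth. Below 10 = active.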 A number with no mark means an inactive call. The source made the active and inactive calls.

The assay relates to RPMI-8226 leukemia. Put plainly: NCI-60 one-dose screen, 48 h (100 = growth as untreated, 0 = no growth, -100 = all killed). The conditions noted are these: 10 µM unless noted. As to the method:
Growth inhibition of the RPMI-8226 human tumor cell line is measured as a screen for anti-cancer activity. Cells are grown in 96 well plates and exposed to the test compound for 48 hours. Compounds are tested at a single concentration, which is 10^-5 M for most compounds. The reported endpoint is percent growth (GI% or GIPRCNT), where numbers from 0 - 100% represent growth inhibition, and numbers from -100% - 0 represent cell death. For example, a value of 40 represents 60% growth inhibition. A value of 0 means no net growth occurred over the course of the experiment. A value of -40 indicates 40% of cells at the beginning of the experiment died by the end of the experiment. A value of -100 means all cells are dead at the end of the experiment.
NCI-60 Human Tumor Cell Lines Screen was performed using the standard one-dose NCI protocol, which is described in more detail at https://dtp.cancer.gov/discovery_development/nci-60/default.htm.
Compounds with GIPRCNT values below 10 were considered active. Activity score was based on GIPRCNT using the following formula: […]
Score is 0 for GIPRCNT values of 100 or above, 50 for GIPRCNT values of 0, and 100 for GIPRCNT values of -100.
For the compound `CC(=O)c1c(Nc2cccc(F)c2)[nH]c2c(Cl)cc(Cl)c(Cl)c2c1=O`, the growth is -8.11% (active).
With `O=C1C=CC2(O)OC/C(=C\c3ccccc3)C(O)=C2C1=O` (stereo not given), the growth was 0.943% (active).
On to `O=Nc1ccc(NC(=O)Nc2ccc([N+](=O)[O-])cc2)cc1`, for which the growth is 44.1%.
In the case of `C=CC(=O)Nc1cccc(Oc2nccc(Nc3nnc(-c4ccc(Br)cc4)s3)n2)c1`, the growth was 87.4%.
For the compound `O=C(Nc1nc(Cl)nc(Nc2ccc(N3CCOCC3=O)cc2)n1)c1ccc(Cl)s1`, the growth is 90.3%.
The figure for `COc1cc(C=Nc2oc(-c3ccccc3)c(-c3ccccc3)c2C#N)cc(CN2CCCC2)c1O` is 100%; for `O=C(C[C@]1(O)C(=O)Nc2ccc(Br)cc21)c1ccco1` it is 100%.
The figure for `Cc1cc(=O)oc2cc(Oc3nc(Br)cn4c(Br)cnc34)ccc12` is 95.5%; for `CS(=O)/C(C#N)=C\C=C\c1cccc(Cl)c1` (stereo not given) it is 2.54% (active).
Take `COc1cc(N2C(=O)[C@H](Cl)C2c2ccc(SC)cc2)cc(OC)c1OC` (stereo not given in full): the growth was 3.63% (active).
Take `CC(=O)c1ccc(-n2cc(CN3CCN(c4cc5c(cc4F)c(=O)c(C(=O)O)cn5C4CC4)CC3)nn2)cc1`: the growth was 47.9%.
Regarding `OC1CSSC1Cn1cnc2c(Nc3ccc(OCc4cccc(F)c4)c(Cl)c3)ncnc21` (stereo not given), the growth is -37.5% (active).
The figure for `O=C(CCCCCCCC(=O)N1CCCCC1)N1CCCCC1` is 103%.
For `O=C1CCC(C(=O)N/N=C/c2cc(F)ccc2F)N1` (stereo not given), the growth is 103%.
The figure for `C=C1CC[C@@H]2C(C)(C)[C@H](O)CC[C@@]2(C)[C@@H]1COc1ccc2ccc(=O)oc2c1` is 6.64% (active).
In the case of `CC/C(=C(/c1ccc(O)cc1)c1ccc(OCCN2CCCCC2)cc1)c1ccc(OC)cc1` it was 62.6%.
The figure for `CC(O)CNC(Cc1ccccc1)c1ccc2c(c1)OCO2` (stereo not given) is 90.3%.
For the compound `Cc1nc2sc(C(=O)Nc3cccc(Cl)c3C)c(N)c2cc1C(=O)/C=C/c1ccccc1`, the growth was -37.2% (active).
In the case of `COCC(=O)Oc1cc(-c2ccc(C)cc2C)c(OC(=O)COC)c(-c2ccc(C)cc2C)c1` it was 34.2%.
With `COC(=O)c1sccc1-c1cc(O)c(C(=O)Nc2ccccc2)s1`, the growth is 93.4%.
In the case of `CCn1cc(C(=O)N/N=C/c2ccccc2)c(=O)c2cc(F)c(N3CCNC(C)C3)c(F)c21` (stereo not given) it was -42.4% (active).
In the case of `C=CN(C(=O)N1CCN(c2cc3c(cc2F)c(=O)c(C(=O)O)cn3C2CC2)CC1)c1nc(-c2ccc(Cl)cc2)cs1` it was 15.9%; in that of `COc1ccc(/C=N/NC(=O)Cn2c(-c3ccc(S(C)(=O)=O)cc3)nc3ccccc32)cc1`, 105%; in that of `CCCC(O)Cn1ncc(C(=O)OCC)c1NC(=O)NCc1cccc(C(F)(F)F)c1` (stereo not given), 47.9%.
Take `CCCCNC(=O)c1ccc2c(c1)nc(-c1ccccc1)n2C1CCCCC1`: the growth was 88.3%.
`COc1ccc(CN2C(=O)OC(C)(COC(C)=O)C2=O)cc1` (stereo not given): the growth was 103%.
For `CS(=O)(=O)Nc1cc(-c2ccc3ncnc(Nc4ccc5c(cnn5Cc5ccncc5)c4)c3c2)cnc1Cl`, the growth is 64.3%.
In the case of `Cc1ccc(NC(=O)c2cc3ccccc3cc2O)c(C)c1` it was 29.4%.
The figure for `COCCn1cc(-c2csc(-c3c[nH]c4ccccc34)n2)c2cccnc21` is 43.8%.
The figure for `O=C1O[C@@H](c2ccccc2Cl)[C@@H]2c3cc4c(cc3CCN12)OCO4` is 94.4%; for `COC(=O)[C@@]12CC=C(C)[C@]3(C[C@H](c4ccoc4)OC3=O)[C@H]1C=C[C@@H](O)[C@@]2(O)C(=O)OC` it is 120%.
As for `COc1ccc(C2CC(c3ccccc3)=NN2C(=O)c2cc(OC)c(OC)c(OC)c2)cc1O` (stereo not given), the growth is -20.5% (active).
In the case of `CCN1CCN(CCNc2nccc(-c3c(-c4ccc(F)c(O)c4)nc4occn34)n2)S1(=O)=O` it was -22.7% (active); in that of `O=c1oc2ccccc2cc1-c1nn(-c2ccccc2)cc1-c1nn[nH]n1`, 100%; in that of `CCOC(=O)c1nnn(Cc2cc(=O)oc3ccc(O)cc23)c1C`, 96.7%.
In the case of `CN1C(=O)/C(=C/c2ccc(C(=O)Nc3ncc(Cc4cccc(C(F)(F)F)c4)s3)cc2)SC1=S`, the growth was 22.1%.
Consider `Nc1nc(C(=O)N/N=C/c2ccc(F)cc2)nn1-c1ccc(S(N)(=O)=O)cc1`, for which the growth was 91%.
The figure for `Fc1cccc(CNc2c3ccccc3nc3ccccc23)c1` is 10.1%; for `CN1CCN(c2ccc(NC3=CC(=O)c4ncncc4C3=O)cc2)CC1` it is -29.1% (active).
The figure for `c1cc(OCCN2CCCCC2)ccc1CNc1ccc2nc(CCC3CCCCC3)[nH]c2c1` is -22.5% (active).

Source of the values: PubChem BioAssay (NCI).
